Measurements as given in PubChem BioAssay AID1159580 (chemical genetic matrix, 2015).
Values joined by “and” are separate entries in the source; they are usually repeats but may differ in a detail not shown here. Equal values may be shown once. In all, about 5,500 compounds went through this assay and about 2,000 (36%) were called active. Not shown: some 18% with an inconclusive outcome. Rule as the data show it: active = normalized growth mostly below about 0.91 (no sharp cut-off); inconclusive = no clear call, values can overlap the other calls; inactive = mostly above about 0.92. This is one part of the list.

Assay: chemical genetic growth profiling, strain panel (AID 1159580);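 also: tested at 20 µM; growth read once vehicle control cultures reached saturation at 30 °C; 1 = growth at the plate median or of vehicle wells; lower values mean less growth of the strain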
Settings: S. cerevisiae deletion strains, growth OD

Measured: normalized growth

O=[N+]([O-])c1cc(O)c(O)c([N+](=O)[O-])c1
inactive: locus YAL021C, strain ccr4, hits give low values 1.01 | locus YAL026C, strain drs2, hits give low values 1.01 | locus YAL030W, strain snc1, hits give low values 1.02 | locus YAL040C, strain CLN3, hits give low values 0.986 | locus YBL061C, strain skt5, hits give low values 1.01 | locus YBR009C, strain hhf1, hits give low values 1.07 | locus YBR021W, strain FUR4, hits give low values 0.953 | locus YBR023C, strain chs3, hits give low values 1.03 | locus YBR171W, strain sec66, hits give low values 1.01 | locus YBR229C, strain ROT2, hits give low values 1.01 | locus YBR231C, strain swc5, hits give low values 0.983 | locus YBR279W, strain paf1, hits give low values 1.03 | locus YCL011C, strain gbp2, hits give low values 1.03 | locus YCL016C, strain dcc1, hits give low values 1.05 | locus YCL029C, strain bik1, hits give low values 0.984 | locus YCL061C, strain MRC1 (second series), hits give low values 0.993 | locus YCL061C, strain MRC1, hits give low values 1.03 | locus YCL069W, strain vba3, hits give low values 1.01 | locus YCR088W, strain abp1, hits give low values 1 | locus YDL005C, strain med2, hits give low values 1.02 | locus YDL035C, strain GPR1, hits give low values 1 | locus YDL040C, strain nat1, hits give low values 1.02 | locus YDL074C, strain BRE1, hits give low values 1.01 | locus YDL101C, strain DUN1, hits give low values 1.01 | locus YDL185W, strain tfp1, hits give low values 0.967 | locus YDL192W, strain arf1, hits give low values 0.988 | locus YDR001C, strain nth1, hits give low values 0.998 | locus YDR069C, strain doa4, hits give low values 0.996 | locus YDR101C, strain arx1, hits give low values 0.997 | locus YDR137W, strain rgp1, hits give low values 0.982 | locus YDR150W, strain NUM1, hits give low values 1.01 | locus YDR159W, strain sac3, hits give low values 0.957 | locus YDR162C, strain NBP2, hits give low values 0.999 | locus YDR195W, strain ref2 0.992 | locus YDR297W, strain sur2, hits give low values 1.01 | locus YDR318W, strain mcm21, hits give low values 0.987 | locus YDR334W, strain swr1, hits give low values 1.01 | locus YDR335W, strain msn5, hits give low values 1.01 | locus YDR363W, strain ESC2, hits give low values 1.06 | locus YDR388W, hits give low values 0.978 | locus YDR392W, strain spt3, hits give low values 1.08 | locus YDR502C, strain sam2, hits give low values 1 | locus YEL003W, strain gim4, hits give low values 1.02 | locus YEL037C, strain rad23, hits give low values 1.01 | locus YEL061C, strain CIN8 (second series), hits give low values 1 | locus YEL061C, strain CIN8, hits give low values 1 | locus YER002W, strain NOP16, hits give low values 0.996 | locus YER015W, strain faa2, hits give low values 1.01 | locus YER016W, strain bim1, hits give low values 0.995 | locus YER110C, hits give low values 0.99 | locus YER111C, strain swi4, hits give low values 1 | locus YER155C, strain BEM2 (second series), hits give low values 0.992 | locus YER155C, strain BEM2, hits give low values 0.993 | locus YER167W, strain BCK2, hits give low values 1.02 | locus YFR010W, strain ubp6, hits give low values 1.01 | locus YGL078C, strain dbp3, hits give low values 0.976 | locus YGL086W, strain mad1, hits give low values 1 | locus YGL167C, strain pmr1, hits give low values 1.02 | locus YGL173C, strain kem1, hits give low values 1.01 | locus YGL227W, strain vid30, hits give low values 1.01 | locus YGL240W, strain doc1, hits give low values 0.998 | locus YGL248W, strain PDE1, hits give low values 1.03 | locus YGL253W, strain hxk2, hits give low values 0.959 | locus YGR078C, strain PAC10, hits give low values 1.01 and 0.977 | locus YGR135W, strain pre9, hits give low values 0.969 | locus YGR229C, strain SMI1, hits give low values 0.983 | locus YGR252W, strain gcn5, hits give low values 0.849 | locus YHR013C, strain ard1, hits give low values 1.05 | locus YHR027C, strain rpn1, hits give low values 1.01 | locus YHR030C, strain SLT2, hits give low values 0.996 | locus YHR079C, strain IRE1 (second series), hits give low values 0.994 | locus YHR094C, strain hxt1, hits give low values 0.972 | locus YHR129C, strain ARP1, hits give low values 1 | locus YHR142W, strain chs7, hits give low values 1.01 | locus YHR200W, strain rpn10, hits give low values 0.991 | locus YIL066C, strain RNR3, hits give low values 1.01 | locus YIL073C, strain SPO22, hits give low values 0.99 | locus YIL125W, strain kgd1, hits give low values 0.972 | locus YIR030C, strain dcg1, hits give low values 0.976 | locus YJL092W, strain hpr5, hits give low values 1.02 | locus YJL095W, strain BCK1 (second series), hits give low values 1.02 | locus YJL095W, strain BCK1, hits give low values 0.987 | locus YJL115W, strain asf1, hits give low values 1.01 | locus YJL129C, strain trk1, hits give low values 1.01 | locus YJL134W, strain LCB3, hits give low values 1.01 | locus YJL154C, strain vps35, hits give low values 1.01 | locus YJL164C, strain tpk1, hits give low values 1.06 | locus YJL166W, strain qcr8, hits give low values 1.01 | locus YJL168C, strain set2, hits give low values 0.978
